# Results filed as inconclusive are left out. Active and inactive are the calls of the source. Calls follow the shape of the dose curve; as a rule, active = well fitted cell-killing curve with a large enough effect; inconclusive = small, poorly fitted or top-dose-only effect, or effect the other way; inactive = flat fitted curve, though single readings scatter.
# Assay: Compound cytotoxicity measured by an ATP content assay as a counter-screen for lead compounds in human astrocytes
# Settings: human astrocytes viability, ATP luminescence; series mostly up to 46.1 µM; activity change, negative = cytotoxicity: at the top concentration
# In short: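 Human astrocytes seeded 16–20 h beforehand at 37 C, 5% CO2, then exposed to compounds for set times (e.g. 6, 24 or 72 h). ATP content reagent added 1:1, 10 min room temperature; luminescence converted to percent inhibition of viability.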
SMILES,"activity change, negative = cytotoxicity",Potency
O=C1c2ccccc2C(=O)c2c1ccc(O)c2O,-2.34% (inactive),–
Cc1c(N)c(=O)n(-c2ccccc2)n1C,-1.57% (inactive),–
O=C(O)c1cccc(-c2noc(-c3ccccc3F)n2)c1,–,5.48 µM (active)
CCN1CCC(n2cc(CNc3cc(Cl)c4ncc(C#N)c(Nc5ccc(F)c(Cl)c5)c4c3)nn2)CC1,-4.32% (inactive),–
O=C(O)c1cc([N+](=O)[O-])ccc1NCCCc1ccccc1,-21.8% (inactive),–
CCOC1OC(=O)C[C@H]1NC(=O)[C@@H]1CCCN1C(=O)[C@@H](NC(=O)c1ccc(N)c(Cl)c1)C(C)(C)C (some centres not stated),8.7% (inactive),–
CC(=O)OC(C)OC(=O)C(C)c1ccc(-c2ccccc2)c(F)c1 (configuration not stated),7.3% (inactive),–
O=C(/C=C/c1ccc(O)cc1)c1ccc(O)cc1O,15.3% (inactive),–
Cc1cccc(/C=C/c2ccccc2)n1,-12.8% (inactive),–
Cc1nc(N)sc1-c1ccnc(Nc2ccc(N3CCOCC3)cc2)n1,6.28% (inactive),–
CNC1[C@H](O)C(O[C@@H]2C(O)C(O[C@H]3O[C@H]([C@@H](C)NC)CC[C@H]3N)[C@@H](N)C[C@H]2N)OC[C@]1(C)O (some centres not stated),12.8% (inactive),–
O=C(Nc1ccc(C(=O)O)c(O)c1)c1ccccc1,10% (inactive),–
Cc1ccc(O)c(-n2nc3ccccc3n2)c1,-22.7% (inactive),–
CC(O)=C(C#N)C(=O)Nc1ccc(C(F)(F)F)cc1,–,6.9 µM (active)
CC1=C(CO)C(=O)O[C@@H]([C@@H](C)[C@H]2CC[C@H]3[C@@H]4C[C@H]5O[C@]56[C@@H](O)C=CC(=O)[C@]6(C)[C@@H]4CC[C@]23C)C1,14.6% (inactive),–
CN1CC(=O)N/C1=N/C(=O)Nc1cccc(Cl)c1,10.6% (inactive),–
N#C/C(=C\c1ccc(O)c(O)c1)C(=O)Nc1ccccc1,-1.6% (inactive),–
OCc1ccc(-c2ccc(-c3ccc(CO)s3)o2)s1,–,21.8 µM (active)
O=c1c(-c2ccc(O)cc2)coc2cc(OC3O[C@H](CO)[C@H](O)[C@H](O)[C@H]3O)cc(O)c12 (some centres not stated),-29.9% (inactive),–

SMILES,"activity change, negative = cytotoxicity",Potency
c1ccc(CCNc2nc(-c3ccccc3)cs2)cc1,-6.7% (inactive),–
CC[C@]1(O)C[C@H]2CN(CCc3c([nH]c4ccccc34)[C@@](C(=O)OC)(c3cc4c(cc3OC)N(C=O)[C@H]3[C@@](O)(C(=O)OC)[C@H](OC(C)=O)[C@]5(CC)C=CCN6CC[C@]43[C@@H]65)C2)C1,-8.84% (inactive),–
O=S(=O)(O)c1ccc2nc(-c3ccccc3)[nH]c2c1,-7.27% (inactive),–
CC(C)(C)OC(=O)CN(Cc1ccc(Cl)cc1)Cc1ccc([N+](=O)[O-])s1,-18.4% [at 88.3 µM] (inactive),–
Nc1nc2ccc([N+](=O)[O-])cc2s1,7.77% [at 88.3 µM] (inactive),–
O=C(Nc1cc2cc[nH]c2cn1)c1ccccc1,–,0.489 µM (active)
Cc1csc(NC(=O)c2sc3nc4c(c(C(F)(F)F)c3c2N)CCC4)n1,–,3.46 µM (active)
CC(C)(C)COc1ccc(-n2cc(C(=O)O)cn2)cc1C#N,-0.262% [at 88.3 µM] (inactive),–
CC(C(=O)O)c1ccc(-c2ccccc2)c(F)c1 (configuration not stated),18.4% (inactive),–
CN(C)c1ccc(C(=C2C=CC(=[N+](C)C)C=C2)c2ccccc2)cc1,-28.5% (inactive),–
O=C1c2ccccc2-[n+]2ccc3c([nH]c4ccccc43)c21,–,4.35 µM (active)
CCC(C(=O)O)c1ccc(N2Cc3ccccc3C2=O)cc1 (configuration not stated),-15.4% (inactive),–
CC=CC[C@@H](C)C(=O)[C@H]1C(=O)N[C@@H](C(C)C)C(=O)N(C)CC(=O)N(C)[C@@H](CC(C)C)C(=O)N[C@@H](C(C)C)C(=O)N(C)[C@@H](CC(C)C)C(=O)N[C@@H](C)C(=O)N[C@H](C)C(=O)N(C)[C@@H](CC(C)C)C(=O)N(C)[C@@H](CC(C)C)C(=O)N(C)[C@@H](C(C)C)C(=O)N1C,-7.44% (inactive),–
CS(=O)(=O)c1ccc(-c2cn3ccccc3n2)cc1,–,8.69 µM (active)
O=C(Oc1ccccc1)c1cccc(C(=O)Oc2ccccc2)c1,6.57% [at 96.3 µM] (inactive),–
CN(C)c1cc(NC(=O)CNC(C)(C)C)c(O)c2c1C[C@@H]1C[C@H]3[C@H](N(C)C)C(=O)C(C(N)=O)=C(O)[C@@]3(O)C(=O)C1=C2O,-1.32% (inactive),–
CC1(C)OC2=C(C(=O)c3ccccc3C2=O)[C@H](NCc2ccccc2)[C@H]1O,–,8.91 µM (active)
C[C@@H](N)c1ccc(C(=O)Nc2ccnc3[nH]ccc23)cc1,-11.5% (inactive),–
